Bioassay records deposited in PubChem BioAssay by The Scripps Research Institute Molecular Screening Center.
PPARg SRC-1 ag: agonists of human PPARgamma SRC-1 coactivator recruitment; PPARgamma-SRC-1 coactivator recruitment biochemical assay; activation, % at 8 µM; actives 0.41% (n = 200,000); AID 631; in the data active = activation above about 19%;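 note: 0% = DMSO and 100% = reference agonist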
Target sequence (P37231 whole entry, looked up): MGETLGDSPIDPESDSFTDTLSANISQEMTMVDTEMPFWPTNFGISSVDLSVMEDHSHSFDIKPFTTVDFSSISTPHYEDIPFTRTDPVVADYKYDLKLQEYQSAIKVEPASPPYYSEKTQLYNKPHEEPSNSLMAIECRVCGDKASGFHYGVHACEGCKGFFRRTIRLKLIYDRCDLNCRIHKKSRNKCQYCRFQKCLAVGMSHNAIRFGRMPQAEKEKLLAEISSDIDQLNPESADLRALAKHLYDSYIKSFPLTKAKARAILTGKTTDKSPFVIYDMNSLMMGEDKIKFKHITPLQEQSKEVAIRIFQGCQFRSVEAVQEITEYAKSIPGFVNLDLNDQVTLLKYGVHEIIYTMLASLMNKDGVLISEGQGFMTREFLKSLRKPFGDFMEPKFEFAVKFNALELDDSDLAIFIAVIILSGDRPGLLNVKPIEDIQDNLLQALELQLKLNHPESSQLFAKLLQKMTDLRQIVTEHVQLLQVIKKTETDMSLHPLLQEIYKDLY
PPARg SRC3 recr: agonists of human PPARgamma SRC-3 coactivator recruitment; P37231; biochemical PPARgamma/SRC-3 coactivator recruitment assay; activation, % at 8 µM; actives 0.26% (n = 200,000); AID 731; in the data active = activation above about 23%;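 note: 0% = DMSO and 100% = reference agonist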
TR-FRET SRC-2 ct: TR-FRET artefact, counter-screen to PPARgamma/SRC-2 agonist assay | hits give high values | TR-FRET ratio at 8 µM | actives 0.4% (n = 200,000) | AID 1049
SRC1 TRFRET art: counter-screen for PPARgamma SRC-1 recruitment agonists: TR-FRET artefact | actives 0.34% (n = 99,000) | TR-FRET detection artefact counter-screen, emission ratio; hits give high values | TR-FRET ratio at 8 µM; in the data active = TR-FRET ratio above about 2300
PPARg SRC-2 ag: PPARgamma-driven SRC-2 recruitment agonism; P37231; PPARgamma LBD-SRC-2 recruitment, biochemical; activation, % at 8 µM; actives 0.34% (n = 200,000); in the data active = activation above about 22%;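 note: 0% = vehicle and 100% = reference agonist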
SRC3 TRFRET art: flags TR-FRET format artefacts in PPARgamma SRC-3 recruitment agonist screen | TR-FRET artefact counter-screen, PPARgamma/SRC-3 format; hits give high values | TR-FRET ratio at 8 µM | actives 0.39% (n = 99,000)
* = called active by the depositor; . = no result given. Shown are actives, neighbours in structure and some others; about 0.9% of the full set was active somewhere. Cut-off read from the data, not from the text of the source, unless noted: active = TR-FRET ratio above about 2000; inactive = the rest.

SMILES	PPARg SRC-1 ag	PPARg SRC3 recr	TR-FRET SRC-2 ct	SRC1 TRFRET art	PPARg SRC-2 ag	SRC3 TRFRET art
NC(=O)c1ccc(/C=N/O)nc1	10	6	1503	1781	4	1325
COc1ccc(-c2c3c([nH]c(=S)c2C#N)CCC3)cc1	64*	108*	4167*	.	86*	.
O=C(Cn1c(=S)[nH]c2ncccc2c1=O)NCCc1ccccc1	7	5	1713	2328*	-2	1703
O=C(O)C1CCC(Cn2c(SCc3cc(=O)n4cc(Br)ccc4n3)nc3ccsc3c2=O)CC1 (stereo not given)	11	14	1816	2198	5	2459*
O=C(CSc1ccc(-c2ccco2)nn1)NCc1ccccc1Cl	3	6	1506	2338*	6	1557
COc1ccc(-c2cc(-c3ccc(Br)cc3)nc3ncnn23)cc1OC	13	19	2400*	.	18	.
Clc1ccc(-c2ccnc(-n3cccc3)n2)s1	0	6	1522	1910	7	1708
O=C(/C=C/c1cccc(Oc2ccccc2)c1)N1CCOCC1	7	4	1523	1978	5	1585
Cc1cc(C)n(-c2nc(SCC(=O)Nc3nccs3)c3c4c(sc3n2)COC(C)(C)C4)n1	19*	5	1687	.	5	.
COC(=O)CSc1ccc(S(=O)(=O)N2CCCCCC2)cc1[N+](=O)[O-]	-9	-4	1383	1655	0	1648
CC(=O)N1CC(=O)N=C1SCC(=O)Nc1nc(-c2ccccc2)c(-c2ccccc2)s1	17	10	1758	2356*	18	1929
Cc1cccc(NC(=O)CCCn2cc([N+](=O)[O-])cn2)n1	2	-5	1542	1757	8	1544
NC(=S)NC(=O)/C=C/c1ccccc1	-7	1	1633	1815	4	1528
COc1ccccc1C(=O)Nc1nnc(-c2ccco2)s1	7	6	1757	.	9	.
Cc1ccc(-n2nnnc2CSc2nnc(-c3ccc(O)cc3)o2)cc1	-2	1	1545	1973	-3	1564
O=C(C[n+]1cccc(O)c1)Nc1ccc(Br)cc1	8	1	1609	1794	-4	1569
Cc1ccc(OCCCCN2CCCC(C)C2)c([N+](=O)[O-])c1 (stereo not given)	12	-5	1540	2173	-6	1682
c1ccc2[nH]c3cc4ncnc4cc3nc2c1	22*	15	1543	1830	8	1699
C=CCn1c(CNC(=O)c2ccccc2F)nnc1SCC(=O)NC(C)c1ccccc1 (stereo not given)	9	1	1600	2013	3	1479
CN1c2ccsc2/C(=N/NC(=O)c2c(F)cccc2F)CS1(=O)=O	7	0	1571	.	13	.
COc1ccc(-c2nc(N3CCCCCC3)sc2C(=O)c2ccccc2)cc1	12	13	2098*	.	16	.
c1cncc(-c2nc(N3CCOCC3)c3ccccc3n2)c1	-12	3	1467	.	-2	.
COc1ccc(C(=O)N(C)c2c(C)n(C)n(-c3ccccc3)c2=O)cc1OC	5	6	1672	1572	1	1557
CC(=O)NC1=NC(=O)/C(=C/c2cc(C)n(-c3ccc(NC(C)=O)cc3)c2C)S1	3	24*	1615	1777	5	2601*
COc1ccc(-c2ccc(C#N)c(SCC(=O)OCc3ccccc3)n2)cc1OC	-4	5	2143*	.	-1	.
SMILES	PPARg SRC-1 ag	PPARg SRC3 recr	TR-FRET SRC-2 ct	SRC1 TRFRET art	PPARg SRC-2 ag	SRC3 TRFRET art
CCOC(=O)Cc1cc(-c2ccc(F)cc2)nc2ccc3ccccc3c12	0	0	1581	1713	-4	1327
Cn1c(C(=O)NCc2ccco2)cc2c(=O)[nH]c3ccccc3c21	23*	0	1736	2510*	6	1309
CCOCCCNC(=O)c1ccc(-n2c(=S)[nH]c3ccccc3c2=O)cc1	13	6	1525	1991	5	1546
O=C(CSc1nnc(-c2ccc(F)cc2)c2ccccc12)Nc1ccccc1	11	8	1768	2120	6	2080*
O=C(Cc1ccccc1[N+](=O)[O-])N1CCc2ccccc2C1	17	4	1725	1968	10	1769
COC(=O)c1cnn(-c2nc3c(C)cccc3s2)c1C	61*	-10	1578	.	-1	.
